# Measured values published in PubChem BioAssay (EPA / NIEHS).
# Records with an inconclusive call do not appear. Calls of active or inactive are those of the source. How the source made its calls, unless noted: active means hit-call score of the fitted dose curve at least 0.9, where 1 is the maximum; inactive means score below 0.9.
# Test system: not listed separately
# Experiment: CCTE_Shafer_MEA_acute_per_network_burst_electrodes_number_mean: CCTE's Neural Acute Assay for Mean Number of Electrodes in a Network Burst, Shafer Lab (AID 2284021);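 further: curves fitted for decreases only so hits reduce electrodes per burst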
# Method in brief: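 Percent change from baseline in average electrode count per network burst, rat cortical cultures on 48-well MEAs; 40-min recordings each side of exposure, DIV 13 or 15; threshold 8x rms noise; DMSO as negative control.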
SMILES,outcome,AC50
CCCCC=O,inactive,
CCCCc1oc2ccccc2c1C(=O)c1cc(I)c(OCCN(CC)CC)c(I)c1,inactive,
CC(=O)Nc1ccc(O)cc1,inactive,
N=C(N)c1ccc(OCCCCCOc2ccc(C(=N)N)cc2)cc1,,2.5 µM (active)
CCCCCCCCCCCC,inactive,
CCC(C)c1ccccc1O (centres undefined),inactive,
OCC(CO)(CBr)CBr,inactive,
Oc1c(Cl)cc(Cl)cc1Sc1cc(Cl)cc(Cl)c1O,inactive,
CN(C)CCOC(c1ccccc1)c1ccccc1,,1.25 µM (active)
Oc1ccc(Cc2ccccc2O)cc1,inactive,
O=C1NS(=O)(=O)c2ccccc21,inactive,
O=C(CCCN1CCC(O)(c2ccc(Cl)cc2)CC1)c1ccc(F)cc1,inactive,

# Test system: not listed separately
# Experiment: CCTE_Shafer_MEA_acute_network_burst_percentage: CCTE's Neural Acute Assay for Percentage of Network Bursts, Shafer Lab (AID 2284022);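 further: curves fitted for loss so actives lower network burst percentage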;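 on outcome: rat primary cortical neuron networks on multiwell MEA recorded 40 min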
# Method in brief: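 On DIV 13 or 15, at least three wells of rat cortical neurons per compound are dosed at 0.03-40 uM. Spontaneous firing is detected at 8x rms noise for 40 min before and after dosing at 37 C. The percent change in network-burst spike share is reported.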
SMILES,AC50,outcome
CCCCC=O,32.7 µM (active),
CCCCc1oc2ccccc2c1C(=O)c1cc(I)c(OCCN(CC)CC)c(I)c1,,inactive
CC(=O)Nc1ccc(O)cc1,,inactive
N=C(N)c1ccc(OCCCCCOc2ccc(C(=N)N)cc2)cc1,,inactive
CCCCCCCCCCCC,,inactive
CCC(C)c1ccccc1O (centres undefined),5 µM (active),
OCC(CO)(CBr)CBr,,inactive
Oc1c(Cl)cc(Cl)cc1Sc1cc(Cl)cc(Cl)c1O,7.49 µM (active),
CN(C)CCOC(c1ccccc1)c1ccccc1,7.74 µM (active),
Oc1ccc(Cc2ccccc2O)cc1,,inactive
O=C1NS(=O)(=O)c2ccccc21,,inactive
O=C(CCCN1CCC(O)(c2ccc(Cl)cc2)CC1)c1ccc(F)cc1,,inactive

# Test system: not listed separately
# Experiment: CCTE_Shafer_MEA_acute_cross_correlation_area: CCTE's Neural Acute Assay for Area of Cross Correlation, Shafer Lab (AID 2284024);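 further: area under pooled inter-electrode spike cross-correlation near zero lag as percent change from own baseline; curves fitted for loss of cross-correlation area so actives lower synchrony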
# Method in brief: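 Extracellular recordings from cultured rat cortical neurons measure network synchrony as cross-correlation area; each well's post-compound value (0.03-40 uM, 40 min) is compared with its own 40 min baseline to give percent change.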
SMILES,outcome,AC50
CCCCC=O,inactive,
CCCCc1oc2ccccc2c1C(=O)c1cc(I)c(OCCN(CC)CC)c(I)c1,inactive,
CC(=O)Nc1ccc(O)cc1,inactive,
N=C(N)c1ccc(OCCCCCOc2ccc(C(=N)N)cc2)cc1,inactive,
CCCCCCCCCCCC,inactive,
CCC(C)c1ccccc1O (centres undefined),inactive,
OCC(CO)(CBr)CBr,inactive,
Oc1c(Cl)cc(Cl)cc1Sc1cc(Cl)cc(Cl)c1O,inactive,
CN(C)CCOC(c1ccccc1)c1ccccc1,inactive,
Oc1ccc(Cc2ccccc2O)cc1,,8.12 nM (active)
O=C1NS(=O)(=O)c2ccccc21,,9.62 nM (active)
O=C(CCCN1CCC(O)(c2ccc(Cl)cc2)CC1)c1ccc(F)cc1,inactive,

# Test system: not listed separately
# Experiment: CCTE_Shafer_MEA_acute_cross_correlation_HWHM: CCTE's Neural Acute Assay for Cross Correlation at Half Width at Half Maximum, Shafer Lab (AID 2284026);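 further: percent change per well from pre-dose baseline in spike cross-correlogram half width; hits are a decrease in cross-correlogram half width relative to DMSO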;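 on outcome: spontaneous network firing of rat primary cortical neurons on multiwell microelectrode arrays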
# Method in brief: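 Percent change in cross-correlogram half width at half maximum, narrower meaning more synchrony, was derived per well from paired 40-min recordings before and during exposure to 0.03-40 uM compound in rat cortical cultures at 37 C.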
SMILES,outcome,AC50
CCCCC=O,inactive,
CC(=O)Nc1ccc(O)cc1,inactive,
N=C(N)c1ccc(OCCCCCOc2ccc(C(=N)N)cc2)cc1,,32 µM (active)
CCCCCCCCCCCC,inactive,
CCC(C)c1ccccc1O (centres undefined),,8.95 µM (active)
OCC(CO)(CBr)CBr,inactive,
Oc1c(Cl)cc(Cl)cc1Sc1cc(Cl)cc(Cl)c1O,,9.62 µM (active)
Oc1ccc(Cc2ccccc2O)cc1,inactive,
O=C1NS(=O)(=O)c2ccccc21,inactive,
O=C(CCCN1CCC(O)(c2ccc(Cl)cc2)CC1)c1ccc(F)cc1,inactive,

# Test system: not listed separately
# Experiment: CCTE_Shafer_MEA_acute_synchrony_index: CCTE's Neural Acute Assay for Synchrony, Shafer Lab (AID 2284027);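 further: network synchrony index of spontaneous spiking in primary rat cortical neurons on MEAs; fitted for loss of signal so actives lower synchrony relative to DMSO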
# Method in brief: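 The synchrony index is taken as percent change per well between a 40 min baseline and a 40 min recording with compound (0.03–40 uM), at 37C. Rat cortical cultures on multiwell MEAs at DIV 13 or 15, spike threshold 8× rms noise.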
SMILES,outcome,AC50
CCCCC=O,inactive,
CCCCc1oc2ccccc2c1C(=O)c1cc(I)c(OCCN(CC)CC)c(I)c1,inactive,
CC(=O)Nc1ccc(O)cc1,inactive,
N=C(N)c1ccc(OCCCCCOc2ccc(C(=N)N)cc2)cc1,,26.3 µM (active)
CCCCCCCCCCCC,inactive,
CCC(C)c1ccccc1O (centres undefined),,7.45 µM (active)
OCC(CO)(CBr)CBr,inactive,
Oc1c(Cl)cc(Cl)cc1Sc1cc(Cl)cc(Cl)c1O,,8.67 µM (active)
CN(C)CCOC(c1ccccc1)c1ccccc1,inactive,
Oc1ccc(Cc2ccccc2O)cc1,inactive,
O=C1NS(=O)(=O)c2ccccc21,inactive,
O=C(CCCN1CCC(O)(c2ccc(Cl)cc2)CC1)c1ccc(F)cc1,inactive,

# Biological target: Estrogen receptor (Homo sapiens) (UniProt P03372)
# Experiment: CCTE_Deisenroth_AIME_384WELL_LUC_Active: CCTE's 384-well Estrogen Receptor Transactivation Assay with AIME metabolic competence (ERTA luciferase; metabolism positive), Deisenroth Lab (AID 2284030; active means hit-call score of the fitted dose curve at least 0.9, where 1 is the maximum)
# Method in brief: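 Estrogenic luciferase signal in VM7Luc4E2 cells is measured at 24 hour, after chemicals have been preconditioned 2 hours with PB/BNF-induced rat hepatic S9 in alginate. Gain of signal is fitted relative to 17beta-estradiol, across 0.002 - 200 uM.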
# Estrogen receptor (Homo sapiens), sequence (P03372 whole entry, looked up): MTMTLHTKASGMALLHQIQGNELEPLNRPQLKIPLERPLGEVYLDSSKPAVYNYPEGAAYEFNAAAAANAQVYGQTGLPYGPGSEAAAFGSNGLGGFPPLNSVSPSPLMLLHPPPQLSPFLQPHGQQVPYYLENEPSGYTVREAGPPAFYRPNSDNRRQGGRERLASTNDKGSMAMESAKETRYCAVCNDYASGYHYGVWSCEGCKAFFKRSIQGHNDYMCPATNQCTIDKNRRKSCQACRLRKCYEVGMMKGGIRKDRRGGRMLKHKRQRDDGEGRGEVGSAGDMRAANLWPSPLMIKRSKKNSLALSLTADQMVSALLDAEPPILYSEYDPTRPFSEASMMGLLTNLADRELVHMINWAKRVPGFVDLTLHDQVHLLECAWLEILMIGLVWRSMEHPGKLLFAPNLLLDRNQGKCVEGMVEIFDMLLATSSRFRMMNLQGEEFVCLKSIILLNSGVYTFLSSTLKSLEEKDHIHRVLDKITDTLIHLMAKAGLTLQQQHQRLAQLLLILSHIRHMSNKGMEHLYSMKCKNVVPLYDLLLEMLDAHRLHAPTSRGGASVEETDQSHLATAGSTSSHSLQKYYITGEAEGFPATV
row,SMILES,outcome
1,CCCCCCCCCC=CCC1CC(=O)OC1=O (centres undefined),inactive
2,CCCCc1ccc2ccccc2c1S(=O)(=O)O,inactive
3,COc1cc([N+](=O)[O-])ccc1N,inactive

# Test system: not listed separately
# Experiment: CCTE_Shafer_MEA_dev_per_burst_spike_percent: CCTE's Neural Network Formation Assay for Percent of Spikes in a Burst, Shafer Lab (AID 2284032);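 on AC50: fitted as a decrease in burst spike percentage below DMSO baseline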
# Method in brief: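 Value is trapezoidal AUC over recordings on days 5, 7, 9 and 12 of the well-mean fraction of spikes falling in single-electrode bursts; rat cortical cultures exposed continuously from plating, treatment renewed DIV 5 and 9, fitted downward against DMSO.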
SMILES,outcome,AC50
CC(=O)Nc1ccc(O)cc1,inactive,
O=C(OC(=O)C(F)(F)C(F)(F)F)C(F)(F)C(F)(F)F,inactive,
CN(C)CCOC(c1ccccc1)c1ccccc1,,10 µM (active)
O=C1NS(=O)(=O)c2ccccc21,inactive,
O=CC(F)(F)C(F)(F)C(F)(F)F,inactive,
O=C(O)CCC(F)(F)C(F)(F)C(F)(F)C(F)(F)C(F)(F)F,inactive,
CC(C)c1c(C(=O)Nc2ccccc2)c(-c2ccccc2)c(-c2ccc(F)cc2)n1CC[C@@H](O)C[C@@H](O)CC(=O)O,,0.00992 µM (active)
FCOC(C(F)(F)F)C(F)(F)F,inactive,
O=C(CCCN1CCC(O)(c2ccc(Cl)cc2)CC1)c1ccc(F)cc1,,4.18 µM (active)
O=C(C=C(O)C(F)(F)F)C(F)(F)F,inactive,
Nc1ccn([C@@H]2O[C@H](CO)[C@@H](O)C2O)c(=O)n1 (some centres undefined),,0.341 µM (active)
O=C(O)C(F)(F)OC(F)(F)C(F)(F)OC(F)(F)C(F)(F)OC(F)(F)C(F)(F)C(F)(F)C(F)(F)F,inactive,
NC(C(F)(F)F)C(F)(F)F,inactive,

# Test system: not listed separately
# Experiment: CCTE_Deisenroth_AIME_384WELL_CTox_Active: Cytotoxicity Assessment (CTOX) in CCTE's 384-well Estrogen Receptor Transactivation Assay with AIME metabolic competence (metabolism positive), Deisenroth Lab (AID 2284037; active means hit-call score of the fitted dose curve at least 0.9, where 1 is the maximum;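 further: chemicals first conditioned 2 h by alginate-bound induced rat liver S9 before cells; activity means signal loss indicating cell death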)
# Method in brief: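 Cytotoxicity in VM7Luc4E2 breast cells, 24 hour, measured as protease-substrate fluorescence loss, after 2-hour metabolic conditioning with induced rat hepatic S9 in alginate microspheres. Concentrations 0.002 - 200 uM, 10 points, bidirectional fitting.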
SMILES,outcome,AC50
CC(=O)Nc1ccc(O)cc1,inactive,
CCCCCCCCCCCC,inactive,
CCC(C)c1ccccc1O (centres undefined),inactive,
OCC(CO)(CBr)CBr,inactive,
COc1cc([N+](=O)[O-])ccc1N,,118 µM (active)
